# Screening results: PubChem, several laboratories
# Shown are actives, neighbours in structure and some others; about 5.6% of the full set was active somewhere.
# H9c2 protect – cardioprotection against H2O2-induced cell death, primary screen, uHTS, H9c2 cells, ATPLite luminescence | 0.63% of 360,000 active | H9c2 cardiomyocytes, H2O2 injury protection, 2 h | protection from H2O2 cell death, % at 20 µM;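 active = compounds giving at least 50% protection of heart cells from peroxide-induced death in the single-dose screen, raw or plate-pattern-corrected value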;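 also: 0% = DMSO wells with peroxide and 100% = DMSO wells without peroxide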
# PfGluPho inh – PfG6PD enzyme inhibitors, primary screen, biochemical, fluorescence intensity, uHTS. glucose-6-phosphate dehydrogenase-6-phosphogluconolactonase (Plasmodium falciparum 3D7). PfGluPho enzyme, NADPH resazurin-diaphorase fluorescence. inhibition, % at 20 µM. 0.78% of 350,000 active;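 active = inhibition reaching at least a set limit at 20 µM in the primary screen, cut at about 59% in these data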;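 also: 0% = DMSO wells with substrate and 100% = DMSO wells lacking glucose-6-phosphate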
# ALR H2O2 inh – inhibitors of human ALR sulfhydryl oxidase, primary screen, biochemical, H2O2 detection, HRP-luminol luminescence, single point; inhibition, % (concentration not given with the values); purified ALR, DTT oxidation; 3.8% of 290,000 active; FAD-linked sulfhydryl oxidase ALR (Homo sapiens), P55789;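 active = mean replicate inhibition above about 79%, with every replicate also reaching it, limit read from the data; inconclusive = only one of the two criteria met; inactive = mean below limit and not every replicate reaching it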
# Target sequence (P55789 whole entry, looked up): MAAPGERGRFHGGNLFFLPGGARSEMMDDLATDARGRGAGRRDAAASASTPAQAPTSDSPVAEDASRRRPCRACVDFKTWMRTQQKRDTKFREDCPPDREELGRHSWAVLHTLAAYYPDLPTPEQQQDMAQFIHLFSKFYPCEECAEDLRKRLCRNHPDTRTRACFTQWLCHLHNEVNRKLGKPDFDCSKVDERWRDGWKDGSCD
# PHOSPHO1 block – PubChem AID 1565 | Phosphoethanolamine/phosphocholine phosphatase (Homo sapiens), Q8TCT1 | inhibition, % at 13.3 µM | recombinant PHOSPHO1, absorbance phosphatase assay | 1.1% of 290,000 active; in the data active = inhibition above about 60%
# M18AAP inhibitor – PfM18AAP inhibitors, malaria aminopeptidase, primary screen, biochemical, QFRET, recombinant enzyme. M18 aspartyl aminopeptidase (Plasmodium falciparum 3D7). H-Glu-NHMec fluorogenic cleavage. inhibition, % at 7.35 µM. 1.2% of 290,000 active;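 active = inhibition above the campaign mean inhibition over all tested compounds plus 3 SD, cut at about 28% in these data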;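 also: 0% = plate median of test compound wells and 100% = 2 mM ZnCl2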
# * hit, by the source's call; ? = inconclusive; . = no result given.
SMILES,H9c2 protect,PfGluPho inh,ALR H2O2 inh,PHOSPHO1 block,M18AAP inhibitor
CN(C)c1ccc(/C=C2\SC(=O)N(CCc3nnc(N)s3)C2=O)cc1,-28,12,97*,30,11
CC1(C(=O)NS(=O)(=O)c2cccs2)CCN1C(=O)CC1CC1 (stereo unspecified),4,.,.,.,.
Cc1ccc(OCCn2cnc3c(N)ncnc32)cc1,-14,-8,.,16,-6
COc1ccc2oc(C(=O)Nc3nc(-c4ccccn4)cs3)c(C)c2c1,20,-8,1,.,.
O=C(CSc1nnc(-c2ccccn2)n1Cc1ccco1)c1ccc(-c2ccccc2)cc1,8,11,2,77*,-4
O=C(CSc1ccc2ccccc2n1)N/N=C/c1ccccc1O,55*,-10,-14,33,4
O=C(NNC(=O)c1cccnc1Cl)c1ccc(F)cc1,0,-12,0,28,-23
Cc1ccc(C)c(C(O)c2ncc(-c3ccccc3Cl)[nH]2)c1 (stereo unspecified),-9,.,.,.,.
O=Cc1cccc(OC(=O)/C=C/c2ccco2)c1,0,16,98*,10,17
O=C(COC(=O)c1ccccc1C(=O)OCC(=O)NCCc1c[nH]c2ccccc12)NCCc1c[nH]c2ccccc12,62*,15,-6,.,.
CC(C)c1nc(SCC(=O)Nc2nc3c(s2)CCCC3)c2ccccc2n1,-22,11,98*,18,-6
CNS(=O)(=O)c1ccc(NC(=O)c2cncc(Br)c2)cc1,12,-5,-3,29,4
Cc1ccc(C(=O)NCC(=O)N(C)Cc2ccc(Cl)cc2Cl)s1,-1,9,.,.,.
CC(C)CCOC(=O)/C(=C/c1ccco1)NC(=O)/C=C/c1ccccc1,-2,0,90*,30,2
CCN(CC)C(=O)c1ccc2sc([C@@H]3O[C@H](CO)[C@H](O)[C@H](O)[C@H]3O)nc2c1,5,.,.,.,.
COc1ccccc1-n1cnc2cc(NCc3ccccc3O)ccc21,-10,15,98*,37,5
Nc1ncnc2c1ncn2[C@@H]1O[C@H](C(=O)N[C@H]2c3ccccc3C[C@H]2OC=O)[C@@H](O)[C@H]1O,1,.,.,.,.
CCOc1cc(CNc2ccc(CNc3ncn[nH]3)cc2)ccc1OCc1ccccc1,-5,17,18,-1,40*
O=C(Nc1ccccc1)N(Cc1ccccc1)C1=NCCS1,2,-6,99*,18,-1
COc1ccc(CN2C(=O)C(CC(=O)NC(c3ccccc3)c3ccccc3)CC(C(=O)N(C(C)C)C(C)C)=C2C)cc1 (stereo unspecified),-4,14,.,.,.
CCc1nnc(NC(=O)c2cc(-c3ccccn3)nc3ccc(Br)cc23)s1,5,-5,-1,72*,7
CCc1ccc2nc3n[nH]c(N)c3cc2c1,-11,8,90*,24,5
O=S(=O)(NN1CCOCC1)c1ccc(Br)cc1,7,15,27,.,-8
CC1CCCN(c2ccc(F)cc2N)C1 (stereo unspecified),-13,1,-4,-1,1
CCN(CC)C(=O)C1=C(C)N(CCC2=CCCCC2)C(=O)C(CC(=O)NCCN2CCOCC2)C1 (stereo unspecified),3,3,.,.,.
COc1ccc(Cl)cc1NC(=O)CN(C)C(=O)Cc1n[nH]c(=O)c2ccccc12,100*,13,-1,.,.
Cc1ccc(NC(=O)CC2SC(=O)N(c3ccccc3)C2=O)cc1 (stereo unspecified),19,28,98*,2,-8
CCc1ccc(O)c(N=Cc2cccc(C)c2O)c1,60*,27,7,2,13
N#CC1=C(SCC(=O)Nc2cccc3cccnc23)NC(=O)C(C#N)C12CCCCC2 (stereo unspecified),-8,-2,0,5,19
